# Data as given in the supplement of paper PMC6555819.
# Test system: VDR:RXRa (NR concentration 270 nM, RXRa partner concentration 90 nM)
# Assay: PBM binding z-score (relative to random genomic background probes); higher = stronger binding; sequences stand for … in GC…GCGATTGACAGCGTAGAATGAAGG
# Experimental: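 Protein-binding microarray (Agilent 4x180K custom design, double-stranded 60-nt probes: 5' GC cap, 34-nt variable region, 24-nt constant primer region; full probe sequence given). Purified or IVT nuclear receptor:RXRα heterodimers (3:1 NR:RXRα, mostly 270:90 nM) or homodimers were incubated for 1 h in PBS with 2% milk and no ligand, then detected with Alexa488 antibodies. Fluorescence from o1-orientation probes (~5 replicates averaged) was converted to z-scores against 500 random hg19 background probes. Variable regions are seed direct-repeat (DR0–DR5) sites, all their single-nucleotide variants and half-site ablations.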
row,Sequence,PBM binding z-score
1,CGTCCAAGGCCAGCAGGTCAGTGAAAGCGACGTG,-0.178
2,CGTCAAAGTTCTACTAAGGTAACGTAAAGCACGC,0.34
3,CGAACGAGGGCGTGAGTTGATAGCAAATGCCGAT,0.224
4,ATCTCTAGGTAAAGATAGTTCAGTGAATGCAAAT,0.815
5,TCTATTATTTGATTAGGGCAACCGAAACAGCGGA,0.857
6,TAGCCTAGGTCATGCGGGCCAGTAAAGTGTCGGC,2.75
7,CGTCCAAGGTCAATGCTAGGTCAGTAAAAGCATT,4.76
8,TATACAGGGTCAAGGGCCAGAGTACGAATGTCGA,4.43
9,TCTTGTAGTTCAAAGGTTAAGAAAGCCGAAGCCT,3.68
10,CAAACTAGGTCAAGAGGTCATAGTCCGCTTCCCG,5.59
11,AATACAGGGTCATCGTAGGCCATAGTACGCACAG,5.58
12,AGAATGACGTTATTAAGATCAGGGAATTGCGGTC,-0.00436
13,CAAACTAGGGCACGAAAGGTCAAAGTCGAATGAC,5.32
14,TCTAGCAGGCCAGTGGGTCACTCAAGAGGTACGG,0.297
15,CAAACTAGGTCACCGGAAGGTCAAGGTCCGCATG,5.58
16,GCAGACAGGTGAAACGCAGGGAACTCAGGGTGGC,-0.604
17,TTACCAAGGTGAAAGGTCGTTGACGCACGCCTTG,3.29
18,CGAACTAGGTCAAGGACAGTGATTCTCCGCACGC,1.48
19,CCTGCTAGGTCAATGGTCTGCTAAAGCAGCTCGC,0.867
20,TAGTCTAGGTCATTCAGGGGCCAGTATAGAAAGC,3.15

row,Sequence,PBM binding z-score
1,CAAACTAGGTCACGAAAGGTCAAAGGCGAATGAC,6.79
2,GCATATATGTAATACAAGGTGAAAGTCCGATTGT,0.278
3,ATATATAGGTTAAGGGTCATTCAGGTTGGTTCGC,6.11
4,CGTACAAGGTCAGAGAGGTCAGTGAATGCCGAGT,7.46
5,TCATATACGTAATACAGGTGAAAGTCGGCATCTA,1.29
6,TCAGACAGGTGAAGGTCACTCAGGTACGCAGTCG,4.18
7,TCATATAGGTAATACAGGTGAAATTCGGCATCTA,1.12
8,TAGCCTAGGTCAGTGGGCCAGTATAGTACGCATC,0.148
9,CCTAGCACGCCAATCTGGGTCACTCAAGGCTTGA,0.379
10,AGAATGAGGTTATTAAGATCAGGAAATTGCGGTC,2.43
11,CCTATTGGTTGACCATAAGGGCAACCGAAGCTCG,-0.0561
12,CAAACTAGGTCAAAGGTCCAAGTCGAGCCAACCA,3.41
13,CCGACTGGGGCCTAAGGTTACCATAAGCCAGCCC,-0.158
14,GCTAGCAGGCCATTTGGGTCGCTCAATGACGGGC,-0.563
15,GCTTACGGGTCAAAGGTTATAGCCTGAATAGAAT,5.72
16,GGAACGCGGGCAAAGTTGATAGCATCTGTCGACG,-0.564
17,ATCGAAAGGTAGAAGGTGAGTATACCCACCCGAA,-0.0163
18,GGAACGAGGGCATTCCAGTTGATAGCATGGCGAT,2
19,GCTAGTTGCTCAGTAAAAGGTCACACACCGGTCG,3.73
20,CAAACTAGGTCAAGGTCAAAGTCGGTTTGTGCCA,5.23
